SMN2 splice up: enhancers of SMN2 splice variant expression | HEK293 SMN2-luciferase splicing reporter, luminescence, 30-36 h | Potency, µM (top dose mostly 46.1 µM), for the others: at the top dose activity change, positive = activation, actives largely listed as activators | AID 1458 | 210,000 compounds, 2.8% hits; further: % of control where 0% means no effect; nearly all actives have a fitted effect of over 55% in size
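qHTS luciferase splicing reporter: luminescence rises when SMN2 exon 7 is included in transfected HEK293 cells. Compound exposure lasted 30-36 h at 37C, with 4.5 mM final sodium butyrate as control, followed by a ONE-Glo read.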
FLuc modulator: counter-screen for miR-21 project: firefly luciferase inhibitors or activators | purified FLuc, Km substrates, luminescence inhibition | 360,000 compounds, 6.9% hits | Potency, µM (top dose mostly 57.5 µM), for the others: at the top dose activity change, negative = inhibition, hits mostly inhibitors | AID 588342;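 further: plate controls were vehicle for no effect and reference inhibitor for full effect; nearly all actives have a fitted effect of over 55% in size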
Target sequence (P08659 whole entry, looked up): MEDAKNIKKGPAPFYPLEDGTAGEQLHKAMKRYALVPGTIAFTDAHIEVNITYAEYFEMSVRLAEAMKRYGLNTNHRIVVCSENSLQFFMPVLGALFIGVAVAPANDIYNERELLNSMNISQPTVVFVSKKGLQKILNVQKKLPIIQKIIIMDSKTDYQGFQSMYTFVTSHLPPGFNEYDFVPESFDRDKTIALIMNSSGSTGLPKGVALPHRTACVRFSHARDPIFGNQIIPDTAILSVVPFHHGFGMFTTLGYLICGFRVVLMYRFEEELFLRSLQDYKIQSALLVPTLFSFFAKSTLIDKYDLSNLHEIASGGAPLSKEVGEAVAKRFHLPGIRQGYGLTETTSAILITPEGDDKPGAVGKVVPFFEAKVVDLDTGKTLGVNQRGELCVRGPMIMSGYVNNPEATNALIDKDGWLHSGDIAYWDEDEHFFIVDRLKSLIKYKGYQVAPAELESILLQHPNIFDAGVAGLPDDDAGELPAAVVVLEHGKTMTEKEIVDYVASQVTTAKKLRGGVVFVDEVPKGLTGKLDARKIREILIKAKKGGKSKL
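Biochemical qHTS of compounds, final roughly 60 µM downward over six points, against 10 nM purified firefly luciferase using Km concentrations of substrates (10 uM D-luciferin, 10 uM ATP) in Tris acetate pH 7.5 buffer; luminescence output.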
Rab9 prom act: Rab9 promoter activation; 320,000 compounds, 2.8% hits; Potency, µM (series often up to 9.22 µM), without a hit: at the top dose activation, negative = inhibition, actives largely listed as activators; Huh7 Rab9 promoter-luciferase reporter, luminescence, 24 h; AID 485297; further: % of control where 0% means no effect; nearly all actives have a fitted effect of over 60% in size
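Luciferase signal after 10 min detection reagent at ambient indicates Rab9 promoter upregulation; stably transfected Huh7 cells were treated 24 h with compound in DMSO at 37 °C, 5% CO2.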
NPC1 promoter act: activators of NPC1 promoter; Huh7 NPC1 promoter luciferase reporter, 24 h; 320,000 compounds, 2.4% hits; Potency, µM (titrated, usually from 9.22 µM), without a hit: top-dose activation, hits mostly activators; further: % of control where 0% means no effect; nearly all actives have a fitted effect of over 60% in size
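Stable NPC1-promoter luciferase Huh7 line; cpd (DMSO) 24 h, 37 °C, 5% CO2; Amplite luciferase reagent 10 min RT; luminescence readout. qHTS format.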
ELG1 genotoxic: inducers of genotoxicity in HEK293T ELG1-luciferase cells. HEK293T ELG1-luciferase reporter, luminescence, 16 h. Potency, µM (doses to about 46 µM), for inactives: top-dose activity change, positive = activation, usual class: activators. 330,000 compounds, 1.3% hits. AID 504466; further: % of control where 0% means no effect; nearly all actives have a fitted effect of over 60% in size
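Screening used a luciferase reporter fused to human ELG1 in HEK293T cells. Luminescence was read on a CCD plate imager after 16 hr exposure and 30 min ONE-Glo incubation.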
The depositor's hits bear a star; ? = inconclusive; · = no result shown; [ ] = another dose, or the depositor's remark. Hits are enriched below; roughly 7.5% of the tested compounds scored in any of these assays. The call rests on the fitted dose curve; in most records, active means well fitted curve in the direction sought with a large enough effect; inconclusive means small, poorly fitted or top-dose-only effect, or another doubt; inactive means no such curve, though single readings can be large; an effect the other way counts as inactive or inconclusive. Potency means the concentration at half of the fitted maximal effect.

SMILES	SMN2 splice up	FLuc modulator	Rab9 prom act	NPC1 promoter act	ELG1 genotoxic
CCOc1cc(C(=O)Nc2nnc(C)s2)cc(OCC)c1OCC	?	10.1%	-5.7%	0.5%	-0.4%
COc1ccc(-c2nc3nc(N)nn3cc2C)cc1F	·	-0.9%	-5.6%	-0.5%	5.5%
CCCc1cc(=O)n2[nH]c(-c3ccc(Cl)cc3)cc2n1	·	15.1µM*	2.82µM*	?	?
COc1ccc([C@]23Cc4ccccc4C(O2)c2c(cc(C)n(Cc4ccccc4)c2=O)O3)cc1	·	3.3%[11.5 µM]	-4.5%[1.84 µM]	4.3%[1.84 µM]	·
Cc1onc(-c2ccccc2Cl)c1-c1nc(-c2ccncc2)no1	-11.3%	0.3%	-4.3%	1.0%	1.9%
COCCNC(=O)/C(C#N)=C/c1ccc(SC)cc1	1.5%	19µM*	-1.5%	-4.6%	?
COc1ccc(-c2nc3c(Br)c(N)c(Br)cc3o2)cc1	-17.6%	1.35µM*	?	3.16µM*	2.9%
Cc1cc(-c2nnc(CCC(=O)N3CCN(Cc4cccnc4)CC3)o2)c(C)o1	·	-1.6%	-7.7%	-3.5%	-9.5%
Cn1c(SCC(=O)c2ccccc2)nnc1-c1cccs1	·	12µM*	2.82µM*	3.16µM*	?
O=C(CSc1nnc(C2CCCCC2)o1)Nc1ccccc1Cl	·	?	3.55µM*	?	?
CC1=NOC(=O)/C1=C\c1ccc(-c2cc(Cl)ccc2Cl)o1	21.6%	?	0.0%	-15.9%	-38.9%
CCOC(=O)CN1C(=O)/C(=C/c2ccccc2Br)Oc2ccccc21	·	?	3.7%	-2.7%	1.8%
CC(=O)c1cccc(NC(=S)NC(=O)c2cccc(Cl)c2)c1	?	21.3µM*	3.55µM*	?	?
CCCN1CCC(=O)N(CCSc2ccc(NC(C)=O)cc2)CC1	·	-1.4%	-2.7%	1.0%	3.5%
O=C(Nc1cccc(C(F)(F)F)c1)Nc1cccs1	5.2%	12µM*	·	·	·
COc1ccc(/C=N/NC(=O)c2cc(-c3ccccc3)nc3ccccc23)c(OC)c1	·	16.9µM*	12.1%	2.8%	-5.6%
Cc1cnc(C(=O)OCC(=O)Nc2ccc(OCc3ccccc3)cc2)cn1	·	?	2.51µM*	2.82µM*	?
COc1cccc([C@@H]2Oc3ccc(Br)cc3C[C@H]2OC(=O)Nc2ccc(C)c(Br)c2)c1	-1.5%	·	·	·	·
O=C(NC1CCCCC1)c1cc(-c2cccs2)on1	·	?	2µM*	3.16µM*	?
CCc1cccc(NC(=O)CSc2ncc3c(n2)-c2cc(Cl)ccc2N(C)S3(=O)=O)c1	·	0.9%	·	·	·
COc1ccccc1C(=O)NNC(=O)c1ccc(C)cc1	·	15.1µM*	?	26.5%	?
CCOC(=O)/C(C#N)=C\c1c(OCC)n(CC)c2ccccc12	-14.6%	3.0%	0.6%	1.1%	-4.9%
O=C1C2C3C=CC(C4CC34)C2C(=O)N1c1ccc2c(c1)OCO2 (configuration not stated)	-20.4%	21.3µM*	4.8%	6.8%	0.2%
Cc1c(OCc2ccc(C(=O)O)o2)ccc2c3c(c(=O)oc12)CCC3	12.0%	19µM*	1.9%	-1.5%	?
CCCC(NC(=O)CCc1c(C)c2cc3c4c(oc3c(C)c2oc1=O)CCCC4)C(=O)O (configuration not stated)	·	?	2.2%	1.0%	0.5%
SMILES	SMN2 splice up	FLuc modulator	Rab9 prom act	NPC1 promoter act	ELG1 genotoxic
COc1ccc(Nc2nc(C)cc(=O)[nH]2)cc1	-5.6%	3.4%	0.2%	-3.6%	1.9%
Cc1ccc(-c2cc(C(=O)N3CCC(C)CC3)c3ccccc3n2)cc1	·	4.26µM*	6.9%	2.8%	-4.9%
O=C(Nc1cccc([N+](=O)[O-])c1)Nc1cccs1	-18.9%	26.9µM*	9.3%	9.8%	-8.3%
O=C(C1CCN(Cc2cn[nH]c2-c2ccc(F)cc2F)CC1)N1CCOCC1	·	0.5%	-15.6%	-0.8%	0.9%
Cc1cccc(NC(=O)COc2ccccc2)c1	17.4%	3.5%[2.3 µM]	12.7%	1.7%	?
CN1CCN(/N=C/c2ccc(OCc3ccccc3)cc2)CC1	·	9.53µM*	2.82µM*	3.55µM*	?
C=CCN=c1scc(-c2ccc(F)cc2)n1/N=C/c1ccccn1	399.5%	13.5µM*	?	23.5%	22.1%
COC(=O)Cc1[nH]n(-c2nc3ccccc3s2)c(=O)c1C(C)=Nc1ccc(C)cc1	-93.9%	?	-43.8%	-33.9%	-12.2%
Nc1nnc(CC(=O)N/N=C/c2ccc(-c3ccc(F)cc3)o2)s1	·	?	-6.0%	1.1%	0.5%
N#CCCN(CCC#N)C(=O)C1c2ccccc2Oc2ccccc21	·	2.9%	0.1%	0.0%	3.7%
COc1ccc(C(=O)Nc2ccc(OC)c(OC)c2)cc1	11.2µM*	12µM*	?	?	?
COC(=O)[C@H](CCSC)NC(=O)Cn1cnc2c(OCc3ccccc3)ncnc21	·	·	·	·	0.6%
Cc1ccc2nc(NC(=O)c3cccc(-c4cc5ccccc5oc4=O)c3)sc2c1	0.2%	21.3µM*	?	?	?
Cc1ccc(C(=O)N/N=C\c2ccccn2)cn1	·	19µM*	-0.6%	9.4%	0.3%
CCOC(=O)c1ccccc1NC(=O)Cn1c(=O)n(CCC(=O)NCc2ccccc2OC)c(=O)c2ccccc21	12.4%	-0.2%	·	·	·
COc1ccc(CC(=O)Nc2ccc(-c3cn4ccccc4n3)cc2)cc1OC	-17.2%	16.9µM*	17.7%	20.6%	?
COc1ccc([C@]23Cc4cc(OC)c(OC)cc4C(O2)C2=C(CC4(CCCCC4)OC2=O)O3)cc1	·	-8.3%[11.5 µM]	-1.1%[1.84 µM]	1.2%[1.84 µM]	·
COc1cc2c(cc1OC)C(c1ccc(-c3ccc(Cl)cc3Cl)o1)=NCC2	-19.9%	15.1µM*	-4.0%	-7.8%	-13.5%
CN(C(=O)c1ccccc1C(=O)OCC(=O)Nc1cccc(Br)c1)c1ccccc1	·	-8.1%	1.0%	0.0%	0.9%
COc1ccc(OC)c(CNC(=O)C2CCCCN2S(=O)(=O)c2ccc(F)cc2)c1 (configuration not stated)	·	-3.6%	·	·	·
COc1ccc(/C=N/NC(=O)c2cnccn2)cc1O	12.9%	12µM*	-2.9%	3.0%	?
COc1ccc(NC(=O)c2cc3ccccc3o2)cn1	·	13.5µM*	2.51µM*	2.82µM*	?
CCCC(=O)Nc1ccc(-c2nc3ncccc3o2)cc1C	?	-17.4%	·	·	·
Cc1cc(C)nc(SCc2ccc(C(=O)N/N=C/c3ccccc3C(=O)O)cc2)n1	10.4%	?	-10.5%	-2.6%	-0.2%
O=C(NCc1cccc(Cl)c1)c1ccc(NC(=O)N2CC3CCCN3c3ccccc32)cc1 (configuration not stated)	·	-12.0%	·	·	·
SMILES	SMN2 splice up	FLuc modulator	Rab9 prom act	NPC1 promoter act	ELG1 genotoxic
CCc1ccc(C2=CC(c3cccc(C)c3)n3c(nc4ccccc43)N2)cc1 (configuration not stated)	·	1.2µM*	·	·	·
Cc1sc(NC(=O)c2ccco2)c(C(=O)c2ccc(Cl)cc2)c1C	-19.4%	-9.1%	-1.6%	-1.1%	0.8%
CCN(C(=O)Cn1ccc(C(F)(F)F)n1)c1c(N)n(Cc2ccccc2)c(=O)[nH]c1=O	·	-0.2%	-1.7%	-0.3%	2.4%
Nc1ccc2nc(C3CCCCC3)[nH]c2c1	·	?	8.2%	3.5%	7.7%
CCN(CC)CCN(C(=O)Cn1nnc(-c2ccc(C)o2)n1)C(C(=O)NC(C)(C)C)c1cccs1 (configuration not stated)	·	-1.3%	13.2%	-3.4%	0.7%
O=C(/C(C=Nc1ccc(F)cc1)=C(/O)c1ccco1)C(F)(F)F	?	8.49µM*	23.9%	2.3%	7.31µM*

Assay outcomes deposited in PubChem by National Center for Advancing Translational Sciences (NCATS).
